This is a sample that favours compounds with a hit; in the whole collection about 4% have one here.
Mdm2-MdmX inh – inhibitors of human Mdm2/MdmX interaction. O15151+Q00987. inhibition, % at 8 µM. 3% of 330,000 active. SaOS-2 split-luciferase Mdm2/MdmX complementation, luminescence;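 active means inhibition of at least 50% at 8 µM in the primary screen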
Gli-Sufu antag – Gli-Sufu pathway antagonism; Sufu-KO-LIGHT fibroblasts, Gli luciferase reporter luminescence; inhibition, % at 5 µM; 0.74% of 340,000 active;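 active means inhibition above about 55%, limit read from the data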;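 further: 0% = DMSO-treated cells and 100% = wells with medium but no cells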
Jurkat NFkB inh – lowers PMA/ionomycin-induced NF-kB signal in Jurkat cells | PMA/ionomycin-induced NF-kB luciferase reporter, luminescence | inhibition, % at 4 µM | 0.53% of 330,000 active | AID 435003; in the data active means inhibition above about 50%
697 NFkB inh – lowers PMA/ionomycin-induced NF-kB signal in 697 B cells | 0.33% of 330,000 active | AID 435022 | 697 B-cell NF-kB luciferase reporter, 16 h | inhibition, % at 4 µM; in the data active means inhibition above about 35%
Beta cell apopt – blocks beta cell apoptosis; INS-1E cytokine-induced death, ATP luminescence, 48 h; percent of positive-control rescue, neutral wells zero; protection from apoptosis, % (concentration not given with the values); 0.8% of 300,000 active;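 active means Every replicate reaches about 75%, or at least half do and their mean reaches it too, limit read from the data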;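 further: 0% = cytokine-treated negative control wells and 100% = positive control rescue; higher means more ATP so stronger rescue from cytokine killing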
Mdm2-MdmX conf – human Mdm2/MdmX binding inhibition, confirmed | 55% of 10,000 active | inhibition, % at 8 µM | luminescent assay | shares compounds with Mdm2-MdmX inh; in the data active means inhibition above about 40%
Full FLuc ctr – counter-screen for Mdm2/MdmX inhibitors: full-length luciferase; inhibition, % at 8 µM; shares compounds with Mdm2-MdmX inh; AID 504607; 77% of 6,200 active; SaOS-2 full-length luciferase counterscreen, luminescence;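 active means mean inhibition at 8 µM reaching about 37%, which flags the compound as non-specific, limit read from the data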;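 further: p53-null SaOS-2 cells with luciferase driven by a doxycycline-inducible promoter; compound on cells about two nights before reading with doxycycline added after day one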
An asterisk follows results filed as active; x = no result shown.

SMILES	Mdm2-MdmX inh	Gli-Sufu antag	Jurkat NFkB inh	697 NFkB inh	Beta cell apopt	Mdm2-MdmX conf	Full FLuc ctr
Cc1[nH]c2c(C)cccc2c1CCNC(=O)c1ccc2c(c1[N+](=O)[O-])C(=O)c1ccccc1C2=O	74.7*	1.1	20.5	-28.6	-7.1	31.2	x
Cc1ccc(OCCNC(=O)c2cncc(Br)c2)cc1C	60.3*	6.9	-20.1	-29.1	-12.4	48.3*	59.6*
O=C(c1ccc2c(c1)[nH]c(=S)n1c3ccccc3nc21)N1CCN(c2cccc(Cl)c2)CC1	85.1*	8.6	10.6	9.7	82.4*	5.2	x
COc1ccccc1NC(=O)Nc1cc(NC(=O)Nc2ccccc2OC)c(C)nc1C	56.2*	-2.1	10.6	-6.7	50.6	33.1	60.6*
Nc1ccc(N2CCCCC2)cc1N1CCCCC1	80.4*	3.8	-7.8	-50.4	113.2*	19.9	x
CCOC(=O)[C@@H]1[C@H]2COc3cc(OC)ccc3[C@@H]2N2C(=O)N(c3ccc(F)cc3)C(=O)[C@@]12C	-6.4	-11.9	-24.5	-9.7	1.0	x	x
O=C(Nc1ccc(N2CCN(C(=O)c3ccco3)CC2)c(Cl)c1)c1cc2ccccc2o1	99.5*	7.2	18.1	-28.3	47.0	74.8*	50.7*
Cc1onc(-c2ccccc2)c1C(=O)Nc1sc2c(c1C#N)CCC2	55.3*	-8.2	-4.5	-1.4	x	59.5*	48.8*
CC(C)(C)N(NC(=O)Nc1ccc(Cl)c(Cl)c1)C(=O)c1ccccc1	86.3*	8.0	-4.5	18.1	23.8	66.5*	42.6*
Cc1nnc2c3ccccc3c(Cl)nn12	7.3	2.6	-10.0	21.4	-4.3	x	x
Cn1c(N)c(Sc2ccc(F)cc2)c(=O)n(C)c1=O	-6.8	-10.7	5.6	-1.0	-2.2	x	x
COCCCNCCCOc1ccc(C(C)(C)c2ccccc2)cc1	33.9	7.6	-6.3	2.6	-2.6	x	x
CCOC(=O)CNS(=O)(=O)c1ccc(S(=O)(=O)NC2CC2)cc1	18.1	-19.8	15.2	15.1	-1.6	x	x
c1ccc2c(c1)ncn2CCCOc1ccc2c(c1)CCC2	-30.4	-23.7	-4.9	-33.9	71.1	x	x
CCOC(=O)C1CCN(c2cc3c(cc2NC(=O)c2ccc(OC)c(OC)c2)n(C)c(=O)n3C)CC1	65.0*	20.0	-6.4	22.8	20.8	26.1	x
CCN1CCN(c2ccc(NC(=O)CCc3c(C)nc4c(-c5ccc(F)cc5)c(C)nn4c3C)cc2)CC1	55.2*	32.4	9.9	-21.5	11.8	36.4	x
O=C(CN1C(=O)NC(Cc2ccccc2)C1=O)Nc1ccc(F)c(F)c1F (centres undefined)	-20.6	-5.2	-6.3	10.2	-1.0	x	x
CCc1cc2c(COC(=O)CCNS(=O)(=O)c3cccc(C(F)(F)F)c3)cc(=O)oc2cc1O	82.7*	1.1	-2.9	-4.0	2.8	-11.5	x
Cc1ccc(-n2c(N)c(C(=O)Nc3c(C)n(C)n(-c4ccccc4)c3=O)c3nc4ccccc4nc32)cc1C	50.8*	x	16.0	2.7	42.0	27.6	x
COc1ccccc1NC1=C(NC(C)=O)C(=O)c2ccccc2C1=O	x	-2.0	x	x	x	x	x
CCC(=O)N1c2ccccc2NC2=C(C(=O)CCC2)C1c1ccc(N(C)C)cc1 (centres undefined)	24.7	3.8	-13.4	16.6	x	x	x
O=C(NNC(=O)C1COc2ccccc2O1)c1ccccc1O (centres undefined)	24.1	-0.4	9.6	-0.9	x	x	x
COc1ccccc1C/C(N)=N/OC(=O)c1cccs1	50.5*	x	-2.1	15.2	x	10.8	x
COc1cc2ccccc2cc1C(=O)N(CCN(C)C)c1nc2c(OC)ccc(OC)c2s1	60.6*	x	-5.2	14.6	-1.0	22.4	66.3*
CCN(CC)CCNC(=O)C(=O)Nc1cc2c3c(c1)CCN3C(=O)CC2	3.9	3.5	-18.0	-42.4	-3.5	x	x
SMILES	Mdm2-MdmX inh	Gli-Sufu antag	Jurkat NFkB inh	697 NFkB inh	Beta cell apopt	Mdm2-MdmX conf	Full FLuc ctr
O=C(Nc1ccc(Cl)cc1)Nc1ccc(Cl)c(Cl)c1	89.3*	-67.6	-77.3	-98.8	113.1*	89.6*	26.8
CCCCc1ccc(NC(=O)CSc2nc(=O)n(CCN(CC)CC)c3c2CCC3)cc1	59.4*	35.0	17.5	-2.9	8.2	35.5	61.5*
COc1cc2ncc(S(=O)(=O)c3ccccc3)c(N3CCCC(C)C3)c2cc1OC (centres undefined)	50.9*	17.8	7.1	-4.4	11.2	17.9	x
O=C(Nc1nc2ccccc2[nH]1)c1ccccc1F	82.4*	-15.0	26.7	6.0	88.7*	80.6*	37.6*
CC(C)=CCC/C(C)=C/CC(C)(C)CNCCN1CCNCC1	87.7*	x	3.7	-12.8	7.0	29.9	x
Cc1nnc2c(NCCc3ccccc3)nc3ccccc3n12	57.2*	19.1	-5.5	10.7	-2.6	14.6	x
COc1nc(N)nc2c1ncn2C1OC(CO)CC1O (centres undefined)	x	4.1	x	x	x	x	x
COc1ccc(C(=O)NC(=S)Nc2ccc3oc(=O)ccc3c2)cc1	73.3*	-4.0	7.8	-20.0	2.9	23.6	84.1*
COc1cc(C#Cc2c(-c3cncn3C)n(C)c3ccc(-c4ccc(OC)c(OC)c4)cc23)cc(OC)c1	52.0*	1.9	-3.2	18.3	12.9	22.6	x
COc1ccc(CCN(C)C(=O)c2ccc(C)c(S(=O)(=O)N3CCCCC3)c2)cc1OC	20.1	-2.1	12.6	6.4	-11.6	x	x
CCn1c(=O)cc(OCC(=O)NCc2ccco2)c2ccccc21	28.8	3.6	10.4	7.3	x	x	x
COc1ccc(OC)c(Nc2c3ccccc3nc3ccccc23)c1	73.4*	29.6	31.2	-67.2	22.0	65.0*	60.2*
Cc1c(C(=O)N2CCOCC2)c(S(=O)(=O)Nc2ccccc2F)c(C)n1C	-1.6	9.3	-9.0	6.9	x	x	x
Oc1c(CNc2ccccc2)cc(COCc2ccccc2)c2cccnc12	70.5*	3.0	10.3	-29.3	x	44.8*	79.0*
Cc1cccc(NC(=S)Nc2ccccn2)c1	-49.1	-15.8	-41.4	-58.9	-5.7	x	x
Cc1ccc(S(=O)(=O)CCC(=O)OCC(=O)N2c3ccccc3CC2C)cc1 (centres undefined)	4.8	-7.8	5.1	-9.9	-17.0	x	x
CCOC(=O)/C(C#N)=C/c1cc(C)n(-c2ccc(Br)cc2)c1C	-5.6	x	-15.1	0.0	2.5	x	x
Cc1cc(C)nc(Nc2ncc(O)n2-c2ccc(Br)cc2)n1	11.9	8.8	13.4	15.7	-1.7	x	x
CCOC(=O)c1c(-c2ccccc2)c2cc(OC)ccc2n1CCCN(C)C	46.9	16.0	3.2	-4.0	3.3	x	x
CCN1C(=O)c2cccc3c(S(=O)(=O)N(C(C)=O)c4ccc(OC(C)=O)cc4)ccc1c23	61.1*	15.3	-10.8	17.9	14.3	1.4	x

Screening data (PubChem BioAssay)
